Compound activity: PubChem, The Scripps Research Institute Molecular Screening Center
PAFAH2 inh = inhibitors of human PAFAH2; inhibition, % at 3.39 µM; hit rate 0.99% among 340,000; recombinant PAFAH2, FP-rhodamine activity probe, fluorescence polarization;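 active = inhibition above the mean over all tested compounds plus 3 SD, cut at about 30% in these data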;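 note: inhibitors block probe labeling of enzyme so polarization drops; 0% = enzyme with DMSO and 100% = wells lacking PAFAH2 protein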
pPAFAH inh = inhibitors of human plasma PAF acetylhydrolase (pPAFAH) | recombinant pPAFAH, FP-rhodamine probe fluorescence polarization | inhibition, % at 3.39 µM | hit rate 1.5% among 330,000 | AID 463082;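 active = inhibition above the mean inhibition across the screen plus 3 SD, cut at about 25% in these data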;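 note: inhibitors block binding of the rhodamine activity-based probe so polarization drops; 0% = enzyme with DMSO and 100% = wells lacking pPAFAH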
Target sequence (Q13093 whole entry, looked up): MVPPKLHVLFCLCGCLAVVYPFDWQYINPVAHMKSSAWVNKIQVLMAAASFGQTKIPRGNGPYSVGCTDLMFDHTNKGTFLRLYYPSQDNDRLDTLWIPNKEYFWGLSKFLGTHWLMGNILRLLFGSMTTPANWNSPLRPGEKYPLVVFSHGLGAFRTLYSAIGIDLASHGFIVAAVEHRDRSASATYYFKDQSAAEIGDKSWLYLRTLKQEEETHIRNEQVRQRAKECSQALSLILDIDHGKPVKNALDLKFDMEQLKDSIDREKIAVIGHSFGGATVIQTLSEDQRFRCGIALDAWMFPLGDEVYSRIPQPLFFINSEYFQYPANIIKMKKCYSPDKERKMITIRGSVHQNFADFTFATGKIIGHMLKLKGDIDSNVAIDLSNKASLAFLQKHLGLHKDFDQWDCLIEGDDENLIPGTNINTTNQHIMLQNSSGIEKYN
EBNA-1 inh = blocks EBNA-1 binding to DNA | EBNA-1 DNA binding, fluorescence polarization | inhibition, % at 14.8 µM | hit rate 0.34% among 300,000; in the data active = inhibition above about 28%
ZTA DNA inh = ZTA (EBV) inhibition in EBNA-1 counter-screen | ZTA-DNA binding, fluorescence polarization | inhibition, % at 11 µM | hit rate 0.15% among 320,000; in the data active = inhibition above about 33%
PAFAH1B3 inh = blocks human PAF acetylhydrolase 1B catalytic subunit 3; recombinant PAFAH1B3, FP-rhodamine probe, fluorescence polarization; inhibition, % at 3.39 µM; hit rate 0.28% among 340,000;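 active = inhibition above the screen-wide average of all tested compounds plus 3 SD, cut at about 25% in these data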;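 note: 0% = enzyme with DMSO only and 100% = wells lacking PAFAH1B3 protein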
PAFAH1B2 inh = PAFAH1B2 (human) inhibition; P68402; hit rate 1.2% among 340,000; inhibition, % at 3.39 µM; recombinant PAFAH1B2, FP-rhodamine activity probe, fluorescence polarization;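 active = inhibition above the mean of all tested compounds plus 3 SD, cut at about 24% in these data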;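 note: 0% = enzyme with DMSO and 100% = wells lacking PAFAH1B2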
Target sequence (P68402 whole entry, looked up): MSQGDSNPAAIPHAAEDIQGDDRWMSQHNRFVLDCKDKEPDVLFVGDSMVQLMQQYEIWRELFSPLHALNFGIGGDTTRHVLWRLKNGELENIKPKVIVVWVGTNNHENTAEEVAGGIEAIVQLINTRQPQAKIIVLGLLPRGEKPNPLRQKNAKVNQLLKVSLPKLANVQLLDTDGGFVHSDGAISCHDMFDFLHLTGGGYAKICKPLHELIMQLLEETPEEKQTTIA
EBNA-1 inh conf = EBNA-1 (EBV) inhibition, confirmation; shares compounds with EBNA-1 inh; Recombinant EBNA-1 DBD, Cy5-DNA fluorescence polarization; inhibition, % at 14.8 µM; hit rate 35% among 830;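 active = mean inhibition across replicates above a set limit taken from the earlier primary screen, cut at about 28% in these data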;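 note: plate controls were EBNA-1 protein with DMSO for no effect and wells lacking EBNA-1 for full effect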
ZTA counter trip = blocks Epstein-Barr virus ZTA in triplicate, EBNA-1 counter-screen; shares compounds with EBNA-1 inh; Zta-ZRE DNA binding, Cy5 fluorescence polarization; inhibition, % at 11.1 µM; 830 tested, under 10 active;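 active = mean inhibition over triplicates above a set limit taken from the primary EBNA-1 screen, cut at about 37% in these data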;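 note: purified full length Zta protein with Cy5 labeled ZRE DNA probe; 0% = Zta with DMSO and 100% = wells lacking Zta protein; inhibitors lower polarization by freeing the labeled DNA probe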
* = called active by the depositor; x = not tested or not shown. The list is not random: actives were taken first. Their share in the collection is about 2.9%.

SMILES	PAFAH2 inh	pPAFAH inh	EBNA-1 inh	ZTA DNA inh	PAFAH1B3 inh	PAFAH1B2 inh	EBNA-1 inh conf	ZTA counter trip
CC(=O)NC1=C(N(C)C2CCS(=O)(=O)C2)C(=O)c2ccccc2C1=O (centres undefined)	8.4	7.1	-0.1	-13.9	25.2	8.5	x	x
CCC1(c2ccc(F)cc2)NC(=O)N(CC(=O)N2c3ccccc3CC2C)C1=O (centres undefined)	0.0	-0.8	x	10.1	6.9	11.7	x	x
CC1CCN(S(=O)(=O)c2ccc(-c3nnc(SCc4cccnc4)o3)cc2)CC1	-7.9	1.8	44.3*	7.3	3.3	5.2	21.3	-7.3
CCOc1cc(NC(=S)NCCCN2CCOCC2)c(OCC)cc1NC(=O)C1CCCCC1	0.5	-3.0	-12.3	4.6	-3.5	5.0	x	x
CCCCC(=O)Nc1ccc(C(=O)Nc2ccc(S(=O)(=O)Nc3ccc(C)cc3)cc2)cc1	7.5	10.1	1.3	20.4	4.6	-0.5	x	x
COc1ccc(-c2cc(CCCC(=O)NCCc3ccc(OC)cc3OC)no2)cc1	-2.3	5.7	36.1*	1.1	-1.9	3.2	46.1*	13.3
CCOC(=O)c1cnn(C)c1NC(=O)c1ccc(Cl)cc1Cl	-2.9	-0.6	-16.8	1.2	3.8	5.4	x	x
CC(=O)c1cc(C)ccc1OC(=O)c1cccc2nc(C)oc12	-5.8	-10.4	81.2*	-1.3	3.2	-4.7	-3.9	-6.7
Cc1nn(C)c(NC(=O)c2ccccc2Cl)c1Cl	-0.8	-3.7	2.2	7.5	1.9	0.4	x	x
NC(=O)COC(=O)c1ccccc1Nc1ccc(SC(F)F)cc1	-0.8	19.9	-4.5	-19.7	7.0	1.0	x	x
COc1ccc(NC(=O)N(C)C[C@H]2Oc3ccc(NC(=O)NC4CCCCC4)cc3C(=O)N([C@H](C)CO)C[C@@H]2C)cc1	2.4	-1.8	x	x	4.5	14.1	x	x
Cc1nn(-c2ccccc2)c(C)c1/C=C/C(=O)OCC(=O)Nc1ccc(C(N)=O)cc1	5.9	-8.5	x	1.5	-3.8	-2.9	x	x
O=C(NCCc1ccc(F)cc1)c1ccc2c(=O)n3c(nc2c1)CCC3	-1.2	2.1	44.9*	-12.5	1.4	-0.1	-3.9	-4.7
CC(C)CNC(=O)c1ccccc1NC(=O)CN(c1ccccc1)S(=O)(=O)N(C)C	1.4	-0.9	4.1	-0.2	3.5	-3.5	x	x
Cc1cccc(C)c1NC(=O)C(NC(=O)CN1C(=O)c2ccccc2C1=O)c1ccccc1 (centres undefined)	-9.5	-1.3	29.4*	-4.2	-0.2	-5.3	7.0	6.0
COc1ccccc1CN1C(=O)[C@@H]2C(CC(N)=O)NC3(C(=O)Nc4c3ccc(Cl)c4C)[C@@H]2C1=O (some centres undefined)	3.2	5.3	28.2*	7.8	5.1	3.0	48.7*	-6.6
CCOc1ccc(N2CC(C(=O)NCCc3ccc(S(N)(=O)=O)cc3)CC2=O)cc1 (centres undefined)	4.0	6.2	-1.3	2.2	-5.5	3.4	x	x
Cc1ccc(NC(=O)CN2CCN(C)CC2)cc1S(=O)(=O)N1CCOCC1	-0.5	5.9	16.0	4.6	6.3	2.9	x	x
CCn1c(=O)c([N+](=O)[O-])c(NC2CCS(=O)(=O)C2)c2ccccc21 (centres undefined)	8.8	4.3	-2.2	-8.8	-1.6	7.0	x	x
N#Cc1c(Cc2cccc3ccccc23)nn(CCO)c1N	5.3	10.8	4.1	-9.5	-0.9	3.3	x	x
O=C(COC(=O)c1ccccc1SCC(=O)N1CCCC1)NCc1ccccc1	17.6	-4.8	-10.4	-8.1	2.1	0.6	x	x
O=C(Cc1cccc2ccccc12)Nc1ccc(-c2cc3ccccc3oc2=O)cc1	-17.1	-3.7	29.1*	4.7	-4.9	-2.3	22.3	6.7
Cc1cc(C)c2c(-n3cccc3)c(C(=O)NNS(=O)(=O)c3ccc(Cl)cc3)sc2n1	7.9	6.9	29.5*	2.6	2.5	36.9*	1.7	0.7
COc1ccc(OC)c(Nc2nc(-c3sc(N)nc3C)cs2)c1	15.8	23.2	-12.0	-10.9	2.9	-2.2	x	x
CCS(=O)(=O)N1CCN(S(=O)(=O)c2ccc(S(=O)(=O)NC3CC3)cc2)CC1	-8.9	-0.1	47.8*	18.8	2.1	-2.1	43.6*	16.2
SMILES	PAFAH2 inh	pPAFAH inh	EBNA-1 inh	ZTA DNA inh	PAFAH1B3 inh	PAFAH1B2 inh	EBNA-1 inh conf	ZTA counter trip
COc1ccc(CCN(C)C(=O)c2cc(S(=O)(=O)N3CCCCC3)ccc2Cl)cc1OC	-2.5	1.6	5.0	11.9	-3.5	-3.2	x	x
O=C1CCC(C(=O)OCc2nnc(-c3ccc(Cl)cc3)o2)=NN1	7.3	1.6	-12.0	-12.3	2.7	4.2	x	x
O=C(O)CC1NC(=S)N(c2ccccc2)C1=O (centres undefined)	-4.2	5.5	-0.8	9.4	-1.1	-1.0	x	x
Cc1ccnc(NS(=O)(=O)c2ccc(NC(=O)c3cc(-c4ccc(Br)cc4)nc4ccccc34)cc2)n1	-10.0	2.1	31.9*	19.0	-4.8	-11.2	0.0	-6.2
CCN(CC(=O)Nc1ccc(OC)cc1)C(=O)c1ccc2c(=O)n3c(nc2c1)CCC3	6.1	-3.0	x	-2.8	2.5	2.4	x	x
COCCN(C(=O)c1cc(CN2C(=O)c3ccccc3C2=O)ccc1OC)c1c(N)n(CC(C)C)c(=O)[nH]c1=O	0.0	x	x	x	2.8	1.9	x	x
Cc1ccc(/C(N)=N/OC(=O)c2ccc3ccccc3c2)cc1	0.2	2.0	31.3*	9.5	11.4	3.3	42.5*	10.5
COc1cc(N(C)C)c([N+](=O)[O-])cc1C(=O)N1CCOCC1	1.4	-1.7	-6.6	-11.8	-3.3	1.0	x	x
C=CCn1c(=NC(=O)C2COc3ccccc3O2)sc2cc(S(N)(=O)=O)ccc21 (centres undefined)	-1.7	0.3	31.5*	7.8	4.1	0.4	10.8	-9.6
CC1CC(C)(C)NC(=S)N1CCC(=O)NCCc1ccc(Cl)cc1 (centres undefined)	-1.8	-9.6	0.0	-2.1	-2.4	13.5	x	x
O=C(c1ccco1)N1CCN(C(=O)C23CC4CC(CC(C4)C2)C3)CC1	4.0	-3.2	-8.1	-6.6	-7.3	9.6	x	x
CCOC(=O)c1sc(NC(=O)COc2ccc3c(c2)OCO3)nc1C	-10.2	13.3	64.8*	10.1	-7.2	3.3	124.1*	2.8
O=C(N/N=C/c1ccc2c(c1)OCO2)c1cc2ccccc2o1	1.2	9.3	29.9*	2.1	3.3	-1.4	13.1	3.3
COc1ccc(N2C(=O)CN(Cc3ccc(OC)c(OC)c3)C2=S)cc1	1.4	-1.8	-7.3	-4.5	4.4	3.0	x	x
Cc1ccccc1C(=O)NN1C(=O)CSC1=S	-4.3	-9.1	-7.0	-2.5	-2.9	-0.9	x	x
Cc1sc2nc(SCC(=O)NCc3ccco3)n(CCc3ccccc3)c(=O)c2c1C	-7.1	4.0	30.2*	3.7	3.1	3.4	3.4	-0.3
COc1ccc(S(=O)(=O)NNC(=O)c2cc3c4ccccc4n(C)c3s2)cc1	-8.1	6.3	31.7*	-8.0	2.7	-3.9	18.1	3.4
